Experimental data: PubChem BioAssay AID1159580 (chemical genetic matrix, 2015)
The whole screen tested about 5,500 compounds, of which about 2,000 (36%) were called active. About 18% were inconclusive and are not listed. No stated cut-off is given here; in the data, active means normalized growth mostly below about 0.91 (no sharp cut-off); inconclusive means no clear call, values can overlap the other calls; inactive means mostly above about 0.92. The list shows a part of the results.

Assay: chemical genetic growth profiling, strain panel (AID 1159580);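 further: tested at 20 µM; growth read once vehicle control cultures reached saturation at 30 °C; 1 = growth at the plate median or of vehicle wells; lower values mean less growth of the strain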
Conditions: growth OD
[1] = S. cerevisiae deletion strains, locus YHR030C, strain SLT2, active compounds read low
[2] = S. cerevisiae deletion strains, locus YHR079C, strain IRE1, active compounds read low
[3] = S. cerevisiae deletion strains, locus YJL095W, strain BCK1, active compounds read low
[4] = S. cerevisiae deletion strains, locus YJR066W, strain TOR1, active compounds read low
[5] = S. cerevisiae deletion strains, locus YLR113W, strain HOG1, active compounds read low
[6] = S. cerevisiae deletion strains, locus YNL183C, strain NPR1, active compounds read low
[7] = S. cerevisiae deletion strains, locus YOR231W, strain MKK1, active compounds read low
[8] = S. cerevisiae deletion strains, locus YPL256C, strain CLN2, active compounds read low

Measured: normalized growth

CN1CCCC(n2nc(Cc3ccc(Cl)cc3)c3ccccc3c2=O)CC1 (centres undefined)
inactive: S. cerevisiae deletion strains, locus YAL021C, strain ccr4, active compounds read low 1.01 | S. cerevisiae deletion strains, locus YAL026C, strain drs2, active compounds read low 1 | S. cerevisiae deletion strains, locus YAL030W, strain snc1, active compounds read low 0.999 | S. cerevisiae deletion strains, locus YBL061C, strain skt5, active compounds read low 1 | S. cerevisiae deletion strains, locus YBR009C, strain hhf1, active compounds read low 0.93 | S. cerevisiae deletion strains, locus YBR023C, strain chs3, active compounds read low 1.02 | S. cerevisiae deletion strains, locus YBR171W, strain sec66, active compounds read low 0.989 | S. cerevisiae deletion strains, locus YBR231C, strain swc5, active compounds read low 0.984 | S. cerevisiae deletion strains, locus YBR279W, strain paf1, active compounds read low 1.02 | S. cerevisiae deletion strains, locus YCL011C, strain gbp2, active compounds read low 0.989 | S. cerevisiae deletion strains, locus YCL016C, strain dcc1, active compounds read low 1.04 | S. cerevisiae deletion strains, locus YCL061C, strain MRC1, active compounds read low 0.968 | S. cerevisiae deletion strains, locus YCL069W, strain vba3, active compounds read low 0.988 | S. cerevisiae deletion strains, locus YCR088W, strain abp1, active compounds read low 0.991 | S. cerevisiae deletion strains, locus YDL005C, strain med2, active compounds read low 0.999 | S. cerevisiae deletion strains, locus YDL040C, strain nat1, active compounds read low 1 | S. cerevisiae deletion strains, locus YDR001C, strain nth1, active compounds read low 1 | S. cerevisiae deletion strains, locus YDR069C, strain doa4, active compounds read low 0.996 | S. cerevisiae deletion strains, locus YDR159W, strain sac3, active compounds read low 0.912 | S. cerevisiae deletion strains, locus YDR195W, strain ref2 0.972 | S. cerevisiae deletion strains, locus YDR297W, strain sur2, active compounds read low 0.99 | S. cerevisiae deletion strains, locus YDR334W, strain swr1, active compounds read low 0.981 | S. cerevisiae deletion strains, locus YDR335W, strain msn5, active compounds read low 1.01 | S. cerevisiae deletion strains, locus YDR392W, strain spt3, active compounds read low 0.772 | S. cerevisiae deletion strains, locus YEL003W, strain gim4, active compounds read low 0.948 | S. cerevisiae deletion strains, locus YEL037C, strain rad23, active compounds read low 0.992 | S. cerevisiae deletion strains, locus YEL061C, strain CIN8 (second series), active compounds read low 0.983 | S. cerevisiae deletion strains, locus YER015W, strain faa2, active compounds read low 0.966 | S. cerevisiae deletion strains, locus YER016W, strain bim1, active compounds read low 1.03 | S. cerevisiae deletion strains, locus YER111C, strain swi4, active compounds read low 1.01 | S. cerevisiae deletion strains, locus YER155C, strain BEM2 (second series), active compounds read low 0.884 | S. cerevisiae deletion strains, locus YFR010W, strain ubp6, active compounds read low 0.941 | S. cerevisiae deletion strains, locus YGL167C, strain pmr1, active compounds read low 0.982 | S. cerevisiae deletion strains, locus YGL173C, strain kem1, active compounds read low 0.964 | S. cerevisiae deletion strains, locus YGL227W, strain vid30, active compounds read low 1 | S. cerevisiae deletion strains, locus YGL240W, strain doc1, active compounds read low 0.942 | S. cerevisiae deletion strains, locus YGL253W, strain hxk2, active compounds read low 1.02 | S. cerevisiae deletion strains, locus YHR013C, strain ard1, active compounds read low 0.994 | S. cerevisiae deletion strains, locus YHR027C, strain rpn1, active compounds read low 0.944 | [1] 1.03 | [2] 1.02 | S. cerevisiae deletion strains, locus YHR142W, strain chs7, active compounds read low 1.02 | S. cerevisiae deletion strains, locus YJL092W, strain hpr5, active compounds read low 0.981 | S. cerevisiae deletion strains, locus YJL095W, strain BCK1 (second series), active compounds read low 0.996 | [3] 0.979 | S. cerevisiae deletion strains, locus YJL115W, strain asf1, active compounds read low 1.02 | S. cerevisiae deletion strains, locus YJL129C, strain trk1, active compounds read low 1.07 | S. cerevisiae deletion strains, locus YJL154C, strain vps35, active compounds read low 0.992 | S. cerevisiae deletion strains, locus YJL164C, strain tpk1, active compounds read low 0.964 | S. cerevisiae deletion strains, locus YJL166W, strain qcr8, active compounds read low 0.96 | S. cerevisiae deletion strains, locus YJL187C, strain SWE1, active compounds read low 1.01 | [4] 0.99 | S. cerevisiae deletion strains, locus YKL160W, strain elf1, active compounds read low 1.04 | S. cerevisiae deletion strains, locus YKR026C, strain gcn3, active compounds read low 0.995 | S. cerevisiae deletion strains, locus YKR091W, strain srl3, active compounds read low 1 | S. cerevisiae deletion strains, locus YLL001W, strain dnm1, active compounds read low 0.958 | S. cerevisiae deletion strains, locus YLL026W, active compounds read low 1 | S. cerevisiae deletion strains, locus YLL041C, strain sdh2, active compounds read low 0.99 | S. cerevisiae deletion strains, locus YLR027C, strain aat2, active compounds read low 1.01 | [5] 0.975 | S. cerevisiae deletion strains, locus YLR221C, strain rsa3, active compounds read low 0.954 | S. cerevisiae deletion strains, locus YLR258W, strain gsy2, active compounds read low 1.02 | S. cerevisiae deletion strains, locus YLR262C, strain YPT6 (second series), active compounds read low 1.06 | S. cerevisiae deletion strains, locus YLR320W, strain mms22, active compounds read low 0.905 | S. cerevisiae deletion strains, locus YLR342W, strain FKS1, active compounds read low 1 | S. cerevisiae deletion strains, locus YLR357W, strain rsc2, active compounds read low 0.949 | S. cerevisiae deletion strains, locus YLR370C, strain arc18, active compounds read low 1.02 | S. cerevisiae deletion strains, locus YLR384C, strain iki3, active compounds read low 0.996 | S. cerevisiae deletion strains, locus YML120C, strain ndi1, active compounds read low 0.95 | S. cerevisiae deletion strains, locus YMR058W, strain fet3, active compounds read low 0.961 | S. cerevisiae deletion strains, locus YMR125W, strain sto1, active compounds read low 0.983 | S. cerevisiae deletion strains, locus YMR129W, active compounds read low 1 | S. cerevisiae deletion strains, locus YMR205C, strain PFK2, active compounds read low 0.981 | S. cerevisiae deletion strains, locus YMR231W, strain pep5, active compounds read low 1 | S. cerevisiae deletion strains, locus YNL071W, strain lat1, active compounds read low 0.993 | [6] 0.975 | S. cerevisiae deletion strains, locus YNL209W, strain ssb2, active compounds read low 0.993 | S. cerevisiae deletion strains, locus YNL248C, strain rpa49, active compounds read low 1 | S. cerevisiae deletion strains, locus YNL322C, strain KRE1 (second series), active compounds read low 1.01 | S. cerevisiae deletion strains, locus YNR049C, strain mso1, active compounds read low 1 | S. cerevisiae deletion strains, locus YOR001W, strain rrp6, active compounds read low 0.902 | S. cerevisiae deletion strains, locus YOR070C, strain gyp1, active compounds read low 1.01 | S. cerevisiae deletion strains, locus YOR080W, strain dia2, active compounds read low 0.98 | S. cerevisiae deletion strains, locus YOR083W, strain WHI5, active compounds read low 0.966 | S. cerevisiae deletion strains, locus YOR106W, strain vam3, active compounds read low 0.993 | [7] 0.993 | S. cerevisiae deletion strains, locus YOR265W, strain rbl2, active compounds read low 0.998 | S. cerevisiae deletion strains, locus YOR270C, strain vph1, active compounds read low 0.93 | S. cerevisiae deletion strains, locus YOR290C, strain snf2, active compounds read low 1.01 | S. cerevisiae deletion strains, locus YPL051W, strain arl3, active compounds read low 1.05 | S. cerevisiae deletion strains, locus YPL078C, strain atp4, active compounds read low 1.01 | S. cerevisiae deletion strains, locus YPL106C, strain sse1, active compounds read low 1.08 | S. cerevisiae deletion strains, locus YPL240C, strain hsp82, active compounds read low 1 | [8] 1.01
active: S. cerevisiae deletion strains, locus YDR137W, strain rgp1, active compounds read low 1.25 [resistant]

O=C1CCO1
inactive: [1] 0.984 | [2] 0.99 | [3] 0.999 | [4] 0.946 | [5] 0.942 | [6] 0.951 | [7] 0.996 | [8] 0.992

CC1(C)/C(=N/OC(=O)c2cccc(C(F)(F)F)c2)[C@]2(C)CCC1C2
inactive: S. cerevisiae deletion strains, locus YAL013W, strain DEP1, active compounds read low 1.01 | S. cerevisiae deletion strains, locus YBR229C, strain ROT2, active compounds read low 1.01 | S. cerevisiae deletion strains, locus YDL101C, strain DUN1, active compounds read low 1.04 | S. cerevisiae deletion strains, locus YDL134C, strain PPH21, active compounds read low 1 | S. cerevisiae deletion strains, locus YDR150W, strain NUM1, active compounds read low 0.989 | S. cerevisiae deletion strains, locus YEL061C, strain CIN8, active compounds read low 1.04 | S. cerevisiae deletion strains, locus YGR078C, strain PAC10, active compounds read low 0.996 | S. cerevisiae deletion strains, locus YGR229C, strain SMI1, active compounds read low 0.999 | [1] 0.88 | S. cerevisiae deletion strains, locus YHR087W, strain rtc3, active compounds read low 0.99 | S. cerevisiae deletion strains, locus YJR043C, strain POL32, active compounds read low 0.978 | S. cerevisiae deletion strains, locus YJR075W, strain HOC1, active compounds read low 0.979 | S. cerevisiae deletion strains, locus YKL190W, strain CNB1, active compounds read low 1.01 | S. cerevisiae deletion strains, locus YLR039C, strain RIC1, active compounds read low 0.977 | S. cerevisiae deletion strains, locus YLR058C, strain SHM2 (second series), active compounds read low 1.01 | S. cerevisiae deletion strains, locus YLR085C, strain ARP6, active compounds read low 1 | S. cerevisiae deletion strains, locus YLR262C, strain YPT6, active compounds read low 0.964 | S. cerevisiae deletion strains, locus YMR219W, strain ESC1, active compounds read low 0.987 | S. cerevisiae deletion strains, locus YMR263W, strain SAP30, active compounds read low 0.967 | S. cerevisiae deletion strains, locus YMR307W, strain GAS1, active compounds read low 0.741 | S. cerevisiae deletion strains, locus YNL128W, strain TEP1, active compounds read low 1.01 | S. cerevisiae deletion strains, locus YNL153C, strain GIM3, active compounds read low 0.963 | S. cerevisiae deletion strains, locus YNL298W, strain CLA4 (second series), active compounds read low 0.987 | S. cerevisiae deletion strains, locus YNL322C, strain KRE1, active compounds read low 1.02 | S. cerevisiae deletion strains, locus YNR030W, strain Alg12, active compounds read low 1.01 | S. cerevisiae deletion strains, locus YOL006C, strain TOP1, active compounds read low 0.898 | S. cerevisiae deletion strains, locus YPL055C, strain LGE1, active compounds read low 1 | S. cerevisiae deletion strains, locus YPL241C, strain CIN2, active compounds read low 1.01 | S. cerevisiae deletion strains, locus YPR135W, strain CTF4, active compounds read low 1.06 | S. cerevisiae strains, strain wild type, active compounds read low 0.999
active: S. cerevisiae deletion strains, locus YML094W, strain GIM5, active compounds read low 1.18 [resistant]
